Screening results deposited in PubChem BioAssay by Sanford-Burnham Center for Chemical Genomics.
Sampled rows, rich in hits. Any-hit rate of the full collection: about 3.9%.
HIF-2a inh: blocks HIF-2a reporter activity | 786-0 RCC cells HIF-2a reporter, luciferase luminescence, overnight | inhibition, % at 18.8 µM | 360,000 compounds, 0.72% hits | AID 624352;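 active = inhibition of the luminescence signal of 40% or more relative to plate controls, in a single-dose primary screen at 18.75 µM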
TWEAK-Fn14 inh: TWEAK-Fn14 signaling inhibition; AID 1159606; inhibition, % at 10 µM; 360,000 compounds, 2% hits; TWEAK-stimulated Fn14 reporter cells, luciferase luminescence, 8 h; in the data active = inhibition above about 50%
Peg3 prom inh: inhibitors of Peg3 promoter; 360,000 compounds, 1.7% hits; AID 588405; HeLa PEG-Prom luciferase reporter, luminescence, overnight; inhibition, % at 20 µM;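 active = inhibition of at least 50% at 20 µM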
CF NFkB inh: inhibitors of cystic fibrosis induced NF-kB; KKLEB NF-kB-GFP reporter, PAF-induced, GFP fluorescence overnight; inhibition, % at 5 µM; 360,000 compounds, 0.86% hits; AID 588850;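 active = at least 50% inhibition at 5 µM, scaled per plate between neutral and stimulator controls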;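 note: PAF is a Pseudomonas aeruginosa culture filtrate used as stimulus; plate controls were PAF-stimulated DMSO wells for no effect and unstimulated DMSO wells for full effect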
TROY signal inh: TROY signaling inhibition; 360,000 compounds, 0.98% hits; AID 1347056; Q293 LMP1-TROYcd NF-kB luciferase reporter, 4 h; inhibition, % at 10 µM;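 active = compounds whose plate-normalised and pattern-corrected inhibition of the luciferase reporter signal at the single screening dose is 50% or more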
KKLEB tox: CF airway cell cytotoxicity counter-screen. KKLEB CF airway cells viability, ATPlite luminescence, overnight; stronger effect = lower value; cells stimulated with P. aeruginosa culture filtrate. activity change (cytotoxicity), % at 5 µM. 360,000 compounds, 0.36% hits. AID 602141;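 active = corrected activity change at or below -50% at 5 µM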
Active calls of the source: *; / = not tested or not shown; ! = not active in a repeat.

SMILES	HIF-2a inh	TWEAK-Fn14 inh	Peg3 prom inh	CF NFkB inh	TROY signal inh	KKLEB tox
COc1ccc(CNC(=O)c2cc3c(C)nc4ccccc4c3o2)c(OC)c1	-2	38	11	-6	48	-5
COc1cc(C(=O)Nc2nc(-c3ccc(C)cc3)cs2)ccc1OCC(=O)N1CCOCC1	-2	46	10	-20	57*	11
CC1(C(=O)NCc2cccnc2)Cc2c(-c3cccc(C(F)(F)F)c3)ccnc2O1 (configuration not stated)	19	9	24	23	20	2
O=C(Nc1nncs1)c1cccc(S(=O)(=O)N2CCc3ccccc32)c1	20	6	5	-2	12	3
Cc1ccc(-c2cc(C(=O)Nc3cc(C(=O)O)ccc3C)c3ccccc3n2)cc1	-39	15	-39	3	-40	-3
O=C(CSc1nnc(-c2ccco2)n1-c1ccccc1)N1CCN(C(=O)c2ccco2)CC1	11	0	13	3	21	1
Cc1ccc2[nH]c(=O)c(CN(CCCN(C)C)C(=S)NCCc3ccccc3)cc2c1	2	-6	56*	3	-5	1
Cc1cccc(C(=O)NCCCNC(=O)c2ccco2)c1	14	0	-9	-21	1	13
Cc1ccc(S(=O)(=O)Nc2ccccc2F)cc1C(=O)NNC(=O)c1csc(N2CCOCC2)n1	-1	0	-2	-4	6	20
O=C(COC(=O)CC(c1ccccc1)c1ccccc1)NCc1ccc(Cl)cc1	22	62*	3	-12	26	-2
Clc1ccc(-n2ncc3c(N4CCCC4)ncnc32)cc1	-37	100*	10	-21	80*	-42
COc1cccc(-c2cnc3c(NC=O)cc(-c4cccc(NC(C)=O)c4)cn23)c1	-25	30	48	15	61*	-14
O=C(Oc1cccc(Nc2ncnc3ccccc23)c1)c1ccccc1Cl	-44	82*	-245	20	59*	6
COc1ccc(CCNC(=O)c2cnccn2)cc1	-39	-12	-27	10	-6	-12
COc1ccc(-c2cn[nH]c2-c2ccc(OCc3ccc([N+](=O)[O-])cc3)cc2O)cc1OC	19	83*	36	36	50	-10
COC(CNC(=O)c1ccc(CS(=O)(=O)c2ccc(C)cc2)o1)OC	12	0	0	-12	-13	10
C/C=C/c1cc(OC)c2c(c1)[C@H](C)[C@@H](c1ccc(O)c(OC)c1)O2	-19	-3	9	-21	-2	-9
COc1ccc(C(=O)CC(Sc2ccccc2N)c2ccc(OC)cc2)cc1 (configuration not stated)	-133	80*	-186	13	13	-20
CC1CCC2(CC1)NC(=O)N(CC(=O)Nc1cccc(S(=O)(=O)N(C)c3ccccc3)c1)C2=O (configuration not stated)	3	7	8	-8	8	-3
COc1cc2c(cc1OC)CN(CC(=O)Nc1cccc(C)c1)CC2	20	-4	23	8	-17	-22
Cc1ccc(C=Nc2ccc(N(C)C)cc2)o1	-137	62*	-124	-7	5	9
Cc1cccc(NC(=S)N/N=C/c2ccc([N+](=O)[O-])s2)c1	-56	-12	4	-14	-22	16
O=C(Nc1ccccc1)c1cc(C2CCCN(C(=O)C/C=C/c3ccccc3)C2)on1 (configuration not stated)	-148	7	-105	-1	7	0
O=C(O)c1ccccc1-c1ccc(C=c2sc3nc4cc(Br)cnc4n3c2=O)o1	0	54*	-2	-6	14	13
CN(C)c1ccnc2sc(C(N)=O)c(N)c12	17	29	-7	91*	-21	-36
SMILES	HIF-2a inh	TWEAK-Fn14 inh	Peg3 prom inh	CF NFkB inh	TROY signal inh	KKLEB tox
O=C(NCc1ccccc1)c1c[nH]c2ccc(S(=O)(=O)Nc3ccc4c(c3)OCCO4)cc2c1=O	19	3	25	3	/	-30
O=C(COc1ccc(Cl)cc1)NNC(=O)C(=O)N1CCCCC1	16	10	6	8	-7	-8
CCCCCCCCCCOC(=O)Cn1c(COc2ccc(OC)cc2)[n+](C)c2ccccc21	-57	62*	105*	34	65*!	-22
COCCn1c(COc2ccc(C)cc2)nc2ccccc21	-212	65*	-217	7	/	0
Cc1ccc(NC(=O)COC(=O)CCC(=O)c2ccc(Cl)cc2)cc1S(=O)(=O)N(C)C	21	4	5	5	5	-2
Oc1c(C(Nc2ccccn2)c2ccccn2)ccc2cccnc12 (configuration not stated)	-17	-69	54*	-4	-15	-16
Cc1ccc(C(=O)c2ccc(O)cc2)cc1C	-126	-9	-128	5	-47	3
O=C(NC1CCN(C(=O)Nc2ccccc2Cl)CC1)c1ccco1	8	-6	-11	1	5	-3
Cc1ccc2nc(-c3cc(N)cc(N)c3)oc2c1	62*	62*	-122	-3	60*	-26
Cc1nc(NC(=O)c2cc3c(C)nn(-c4ccccc4)c3s2)sc1C(=O)Nc1ccccc1	-2	13	50	3	3	6
COc1ccc(N(C(=O)c2ccncc2)S(=O)(=O)c2ccc3c4c(cccc24)C(=O)N3C)cc1	23	34	41	46	64*	-12
CC(C)OC(=O)C1C2C=CC3(CN(CC4CCCO4)C(=O)C13)O2 (configuration not stated)	16	-17	-2	-2	-6	16
c1ccc(-c2nnsc2-c2ccccc2)cc1	9	-20	15	17	16	-12
Cc1cccc2sc(NC(=O)c3ccc(OCC4CCCO4)cc3)nc12 (configuration not stated)	-227	85*	-212	-7	33	2
COc1ccc(/C=C/c2ccc3cccc(O)c3n2)c(OC)c1OC	-187	81*	86*	-27	-44	-15
O=C1[C@@H]2Cc3c([nH]c4ccccc34)C(c3cccc(Br)c3)N2C(=O)CN1C1CCN(Cc2ccccc2)CC1 (some centres not stated)	-28	24	96*	17	14	-12
Cc1ccc(-c2cc(C(=O)N3CCN(c4ncccn4)CC3)c3cc(Br)ccc3n2)o1	10	21	52*	-8	-6	0
COCCn1c(C)cc(C(=O)CN2C(=O)NC3(CCCCCC3)C2=O)c1C	-188	-3	-224	3	-22	1
Cc1cccn2c(=O)c3cc(C(=O)NCc4ccco4)c(=N)n(CCc4ccccc4)c3nc12	11	-75	13	-71	-13	-11
COc1ccc(CN2CCC(=O)N([C@H](CO)Cc3ccccc3)CC2)cc1	-2	16	6	3	12	-18
CCOC(=O)c1c(CSc2nc(C)cc(C)c2C#N)n(C)c2cc(Br)c(OC(C)=O)cc12	13	61*	28	40	27	-55*
O=C(O)c1cc(NC(=O)C2CCCO2)cc(C(=O)O)c1 (configuration not stated)	15	31	11	-15	16	1
Cc1c(/C(O)=C2\C(=O)C(=O)N(CCCN(C)C)C2c2ccccc2)cnn1-c1ccccc1 (configuration not stated)	20	82*	10	7	86*	-12
